# Assay results: PubChem BioAssay (NCATS)
# Inconclusive results are not listed. Entries that show only a call come without a potency. Values without a mark were called inactive. The source made the active and inactive calls. Unless noted, the call rests on the fitted dose curve; in most records, active means well fitted curve in the direction sought with a large enough effect; inconclusive means small, poorly fitted or top-dose-only effect, or another doubt; inactive means no such curve, though single readings can be large; an effect the other way counts as inactive or inconclusive.
# Experiment: Primary qHTS for Vero E6 cytotoxicity: counterscreen for inhibitors of SARS-S pseudo-typed particle cell entry (AID 1479150; calls by dose curve)
# Settings: cell viability; series mostly up to 57.1 µM
row,Structure (SMILES),outcome
1,CN(C/C=C/c1ccccc1)Cc1cccc2ccccc12,inactive
2,Cc1c(-c2ccc(O)cc2)n(Cc2ccc(OCCN3CCCCCC3)cc2)c2ccc(O)cc12,inactive
3,COc1ccc(CCN(C)CCCC(C#N)(c2ccc(OC)c(OC)c2)C(C)C)cc1OC (centres undefined),inactive

# Experiment: Confirmatory qHTS for VERO E6 Cytotoxicity Assay: Counterscreen for SARS-CoV-2 CPE Assay (AID 1508605; calls by dose curve; further: nearly all actives have a fitted effect of over 60% in size)
# Settings: cell viability luminescence; series mostly up to 20 µM
row,Structure (SMILES),Potency
1,Clc1ccc2c(c1)N=C(N1CCNCC1)c1ccccc1N2,inactive
2,O=S(=O)(c1cccc2c(Cl)cccc12)N1CCCNCC1,inactive
3,O=S(=O)(c1cccc2c(I)cccc12)N1CCCNCC1,inactive

# Experiment: Confirmatory qHTS for activators (rescue) of SARS-CoV-2 Cytopathic Effect (CPE) (AID 1508606; calls by dose curve; further: potency means the concentration at half of the fitted maximal effect; nearly all actives have a fitted effect of over 70% in size)
# Settings: Vero E6 SARS-CoV-2 CPE rescue, viability luminescence; series mostly up to 20 µM
row,Structure (SMILES),Potency
1,C=C1C(=O)[C@@]23C(CC[C@@H]1[C@H]2O)[C@@]12CO[C@]3(O)[C@@H](O)[C@@H]1C(C)(C)CC[C@@H]2O (some centres undefined),10 µM (active)
2,Cc1ccc(C(=O)Nc2cccc(C(F)(F)F)c2)cc1Nc1nc(-c2cccnc2)nc2c1cnn2C,1.41 µM (active)
3,OCCCNc1cc(-c2ccnc(Nc3cccc(Cl)c3)n2)ccn1,5.62 µM (active)

# Experiment: Confirmatory qHTS for small molecule stabilizers of the endoplasmic reticulum resident proteome: Secreted ER Calcium Modulated Protein (SERCaMP) assay (AID 1508628); further: nearly all actives have a fitted effect of over 40% in size; further: potency means the concentration at half of the fitted maximal effect
# Settings: SERCaMP secreted luciferase ER calcium/proteostasis reporter; series mostly up to 76.3 µM
# Method in brief: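 We seeded SH-SY5Y-GLuc-SERCaMP cells, added compounds (three concentrations in the primary run, eleven up to 76.6 uM in confirmation), incubated 16 h, depleted ER calcium with thapsigargin, and read luciferase 4 h later.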
row,Structure (SMILES),Potency
1,OC[C@@H]1[C@@H](O)[C@H](O)[C@H]2[C@@H](O)CCN21,inactive
2,CC(C)(O)C1OC2CCC3(C)C(O)(CCC4Cc5c([nH]c6ccccc56)C43C)C2=CC1=O (centres undefined),28.2 µM (active)
3,CN1C2CCC1CC(OC(=O)C1CCC(C(=O)OC3CC4CCC(C3)N4C)(c3ccccc3)c3ccccc31)C2 (centres undefined),4.47 µM (active)

# Experiment: Cell Viability qHTS for small molecule stabilizers of the endoplasmic reticulum resident proteome (AID 1508629);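 further: human SH-SY5Y neuroblastoma cells carrying the GLuc-SERCaMP reporter; compound exposure about 46 h in total before the viability read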
# Settings: cell viability counter-screen, 100 nM thapsigargin for final 4 h
row,Structure (SMILES),max response
1,CCCOc1ccc2[nH]cc(C3=CCNCC3)c2n1,2.34%
2,CC(C)(O)C1OC2CCC3(C)C(O)(CCC4Cc5c([nH]c6ccccc56)C43C)C2=CC1=O (centres undefined),28.4%
3,CN1C2CCC1CC(OC(=O)C1CCC(C(=O)OC3CC4CCC(C3)N4C)(c3ccccc3)c3ccccc31)C2 (centres undefined),-2.96%

# Experiment: Primary qHTS for small molecule stabilizers of the endoplasmic reticulum resident proteome: Secreted ER Calcium Modulated Protein (SERCaMP) assay (AID 1508630)
# Settings: SH-SY5Y GLuc-SERCaMP (Gaussia luciferase released on ER calcium loss) secretion, thapsigargin, luminescence; series mostly up to 38.4 µM
# Method in brief: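 GLuc-SERCaMP-expressing SH-SY5Y cells, pretreated 16 h with compound, are challenged with thapsigargin to empty ER calcium stores; after 4 h, coelenterazine is added directly to the medium and luminescence is imaged.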
row,Structure (SMILES),Potency
1,CC1=C[C@@H]2c3cccc4[nH]cc(c34)C[C@H]2N(C)C1,inactive
2,CCN1C[C@]2(C)CC[C@H](OC)[C@]34C5C[C@@H]6CC[C@@](O)(C5C(=O)O6)C(C13)[C@@H](OC(=O)c1ccccc1)C24,inactive
3,C=C1C2C[C@]3(C4CC5[C@@]6(C)CC[C@H](O)[C@@]5(C3CC2=O)C4[N+]([O-])(CC)C6)[C@@H]1O (some centres undefined),inactive
4,C1CC[C@H]([C@@]23C[C@H](C[C@H]4CCCN[C@H]42)[C@@H]2CCCCN2C3)NC1,inactive
5,COC1=C[C@]23CCCN2CCc2cc4c(cc2[C@@H]3[C@@H]1O)OCO4,inactive
6,COC(=O)C1=CO[C@@H](C)[C@@H]2CN3CC[C@]4(C(=O)Nc5c4ccc(OC)c5OC)[C@H]3C[C@H]12,inactive
7,O=C1CCC[C@H]2[C@H]3CCCN4CCCC(=CN12)[C@@H]34,inactive
8,CC1(C)OC1COc1c2occc2cc2ccc(=O)oc12 (centres undefined),inactive
9,CCN1C[C@]2(C)CC[C@H](OC)[C@@]34[C@H]1C1(OCO[C@@]15C[C@H](OC)C1C[C@]3(O)C5[C@H]1OC)[C@@H](O)[C@H]24,inactive
